PubChem BioAssay (NCATS)
Records with an inconclusive call do not appear. Entries that show only a call come without a potency. The source made the active and inactive calls. Calls come from the whole dose curve; as a rule, active = well fitted inhibition curve with a large enough effect; inconclusive = small, poorly fitted or top-dose-only effect; inactive = flat fitted curve, though single readings scatter.

The compounds below were run on CRL-7250 (assay: qHTS assay to identify novel small-molecules to repurpose for Merkel cell carcinoma treatment (AID 1296009; note: nearly all actives have a fitted effect of over 60% in size)). Details: MCC and control cell lines, CellTiter-Glo viability, 72 h; series mostly up to 92 µM.
How it was run: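 qHTS format: cells treated with library compounds in DMSO across 8 (NPC) or 11 (MIPE) concentrations. Readout after 72 hr at 37 degree celsius was CellTiter-Glo luminescence.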
In the case of `C=CCCN1CCC2(CC1)CN(C(=O)c1c(F)cccc1F)c1ccc(Cl)cc12`, the Potency is reported as “inactive”.
With `CCNC(=O)Nc1ccc(Oc2ncnc(N)c2C=NOC)cc1Cl` the Potency was “inactive”.
`Clc1cccc(-n2nnnc2NCc2ccccc2Oc2ccccn2)c1Cl` was tested, and the Potency was “inactive”.
In the case of `CC1=C2C[C@@]3(C)[C@@H](CCC[C@@H]3C)C[C@@]2(O)OC1=O`, the Potency is reported as “inactive”.
In the case of `CCc1cc(CC[C@]2(C3CCCC3)CC(O)=C(Cc3nc4nc(C)cc(C)n4n3)C(=O)O2)cc(CC)n1`, the Potency is reported as “inactive”.
For `COC(=O)N[C@H](C(=O)N1CCC[C@@H]1c1ncc(-c2ccc(-c3ccc(-c4cnc([C@@H]5CCCN5C(=O)[C@@H](NC(=O)OC)C(C)C)[nH]4)cc3)cc2)[nH]1)C(C)C`, the Potency was “inactive”.
`NC(Cc1c[nH]c2ccccc12)C(=O)NC(CCC(=O)O)C(=O)O` (stereo not given) was tested, and the Potency was “inactive”.
`COc1cc2c(cc1OC)N1C(=O)C[C@]34C=CCN5CC[C@@H]2[C@@H](CC3)[C@]514` was tested, and the Potency was “inactive”.
For `COc1cc(C2Oc3c(OC)cc(/C=C/C(=O)OC[C@H]4O[C@@H](OC(C)(C)C(=O)O)[C@H](O)[C@@H](O)[C@@H]4O)cc3C2CO)ccc1O` (stereo not given in full), the Potency was “inactive”.
With `COc1cc([C@H]2Oc3cc([C@H]4Oc5cc(O)cc(O)c5C(=O)[C@H]4O)ccc3O[C@H]2CO)ccc1O` the Potency was “inactive”.
In the case of `COc1ccc(-c2coc3cc(O)ccc3c2=O)cc1`, the Potency is reported as “inactive”.
In the case of `CC/C=C\CC1C(=O)C=CC1(CCCCC1CCC(=O)O1)OC(C)=O` (stereo not given), the Potency is reported as “inactive”.
`CON=C(C(=O)N[C@@H]1C(=O)N2C(C(=O)OCOC(=O)C(C)(C)C)=C(C=Cc3scnc3C)CS[C@H]12)c1csc(N)n1` was tested, and the Potency was “inactive”.
With `CC1(C)CC[C@]2(C(=O)O[C@@H]3O[C@H](CO[C@@H]4O[C@H](CO)[C@@H](O)[C@H](O)[C@H]4O)[C@@H](O)[C@H](O[C@@H]4O[C@H](CO)[C@@H](O)[C@H](O)[C@H]4O)[C@H]3O)CC[C@]3(C)C(=CCC4[C@@]5(C)CC[C@H](O[C@@H]6OC[C@@H](O)[C@H](O)[C@H]6O)[C@@](C)(C(=O)O)C5CC[C@]43C)[C@@H]2C1` (stereo not given in full) the outcome was “inactive [at 9.27 µM]”.
With `CCNC(=O)Nc1ccc2ncc(Nc3ccc(C)cc3)nc2n1` the Potency was “inactive”.
With `CN(C)c1ccccc1CN1CCCN(Cc2ccccc2N(C)C)C1c1ccncc1` the Potency was “inactive”.
In the case of `O=C(C[C@@H]1CC=CCCC(=O)O[C@H](c2ccccc2)CNC1=O)NCc1ccc(Cl)cc1`, the Potency is reported as “inactive”.
For `COC1CCC(C(=O)c2ccc3nc4c(cc3c2)CCCO4)CC1` (stereo not given), the Potency was “inactive”.
`CN(C1CCc2c(c3ccccc3n2CC(=O)O)C1)S(=O)(=O)c1ccc(F)cc1` (stereo not given) was tested, and the Potency was “inactive”.
`CNC[C@@H](O)[C@@H](O)[C@H](O)[C@H](O)CO` was tested, and the Potency was “inactive”.
With `CC(=O)O[C@]1(C(C)=O)CC[C@H]2[C@@H]3C=C(C)C4=CC(=O)CC[C@]4(C)[C@@H]3CC[C@@]21C` the Potency was “inactive”.
With `O=C1Nc2ccc(I)cc2C1=Cc1cc(Br)c(O)c(Br)c1` the Potency was “inactive”.
For `CN(C)CCC=C1c2ccccc2COc2ccc(CC(=O)O)cc21`, the Potency was “inactive”.
`C=C[C@@H]1CN2CCC1C[C@@H]2C(O)c1ccnc2ccc(OC)cc12` (stereo not given in full) was tested, and the Potency was “inactive”.
For `CC1CCC2C(C)(C)C(O)CCC2(C)C12Cc1c(O)cc3c(c1O2)CN(C(CCCN=C(N)N)C(=O)O)C3=O` (stereo not given), the Potency was “inactive”.
For `COc1cc(/C=C/C(=O)OC2CC3CCC2(C)C3(C)C)ccc1O` (stereo not given), the Potency was “inactive”.
With `COc1cc(O)c2c(c1)C(=O)c1cc(C)cc(O)c1C2=O` the Potency was “inactive”.
`NC1CCC(Nc2nc(Nc3ccc(C(=O)N4CCCCC4)cc3)c3ncn(-c4cccc(F)c4)c3n2)CC1` (stereo not given) was tested, and the Potency was “inactive”.
For `NC(=O)NN=Cc1ccc([N+](=O)[O-])o1`, the Potency was “inactive”.
In the case of `O=C(O[C@H]1[C@@H]2C[C@@H]3OC[C@@](O)([C@H]2[C@H](O[C@@H]2O[C@H](CO)[C@@H](O)[C@H](O)[C@H]2O)O3)[C@@H]1O)c1ccccc1`, the Potency is reported as “inactive”.
With `CCOC(=O)O[C@]1(C(=O)OCCl)CC[C@@H]2[C@H]3CCC4=CC(=O)C=C[C@]4(C)[C@@H]3[C@@H](O)C[C@@]21C` the Potency was “inactive”.
In the case of `O=C(NCc1ccccc1)[C@H](Cc1ccccc1)NC(=O)[C@@H]1O[C@@H]1C(=O)NCCc1ccc(O)cc1`, the Potency is reported as “inactive”.
With `C[N+]1(C)[C@@H]2C[C@@H](OC(=O)C(O)(c3cccs3)c3cccs3)C[C@H]1[C@@H]1O[C@@H]12` the Potency was “inactive”.
With `O=C(CS(=O)Cc1ccco1)NCC=CCOc1cc(CN2CCCCC2)ccn1` (stereo not given) the Potency was “inactive”.
For `CO[C@@]12CC3[C@@H]([C@@H](O)[C@@H](OC(C)=O)C4[C@](C)(COC(C)=O)CCC[C@]34C)[C@@H](C)C1=CC(=O)O2` (stereo not given in full), the Potency was “inactive”.
With `COc1cc(C2Oc3c(OC)cc(CCCO)cc3C2CO)ccc1O` (stereo not given) the Potency was “inactive”.
For `CCOC(=O)N1CCN([N+]([O-])=NOc2cc(ON=[N+]([O-])N3CCN(C(=O)OCC)CC3)c([N+](=O)[O-])cc2[N+](=O)[O-])CC1`, the Potency was “inactive”.
`CC(C)(C)[C@H](NC(=O)c1ccc(N)c(Cl)c1)C(=O)N1CCC[C@@H]1C(=O)N[C@H](C#N)CC(=O)O` was tested, and the outcome was “inactive [at 4.96 µM]”.
`CN(C)CCOc1ccc(-c2nc(-c3ccc4c(c3)CCC4=NO)c(-c3ccncc3)[nH]2)cc1` was tested, and the Potency was “inactive”.
With `C=C(C(=O)O)C1CC2=C(C)CCCC2(C)C[C@@H]1O` (stereo not given in full) the Potency was “inactive”.
